JMJD2E inh: JMJD2E (human) inhibition. B2RXH2. JMJD2E catalytic domain, FDH-coupled NADH fluorescence (FDH is formaldehyde dehydrogenase). Potency, µM (doses to about 57.1 µM), most hits filed as inhibitors. 230,000 compounds, 1.6% hits. AID 2147; also: nearly all actives have a fitted effect of over 50% in size
Target sequence (B2RXH2 1-337 limits assumed): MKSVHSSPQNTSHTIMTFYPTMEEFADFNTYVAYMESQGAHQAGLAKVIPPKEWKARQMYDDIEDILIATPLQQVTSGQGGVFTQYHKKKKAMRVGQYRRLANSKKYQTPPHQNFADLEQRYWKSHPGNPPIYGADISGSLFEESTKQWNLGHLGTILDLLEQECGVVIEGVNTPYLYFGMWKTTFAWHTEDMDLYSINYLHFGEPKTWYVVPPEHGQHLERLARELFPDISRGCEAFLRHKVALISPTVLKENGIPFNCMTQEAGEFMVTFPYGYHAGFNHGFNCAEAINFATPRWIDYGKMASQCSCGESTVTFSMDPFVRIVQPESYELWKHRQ
ALDH1A1 inh: blocks purified human ALDH1A1 activity; AID 1030; Potency, µM (titrated, usually from 75.3 µM), usual class: inhibitors; Purified ALDH1A1, NADH fluorescence, propionaldehyde substrate; P00352; 220,000 compounds, 7.3% hits
HPGD block: HPGD (human) dehydrogenase inhibition | purified HPGD, NADH fluorescence kinetic, PGE2 substrate | Potency, µM, usual class: inhibitors | 150,000 compounds, 4.3% hits
Target sequence (P15428 whole entry, looked up): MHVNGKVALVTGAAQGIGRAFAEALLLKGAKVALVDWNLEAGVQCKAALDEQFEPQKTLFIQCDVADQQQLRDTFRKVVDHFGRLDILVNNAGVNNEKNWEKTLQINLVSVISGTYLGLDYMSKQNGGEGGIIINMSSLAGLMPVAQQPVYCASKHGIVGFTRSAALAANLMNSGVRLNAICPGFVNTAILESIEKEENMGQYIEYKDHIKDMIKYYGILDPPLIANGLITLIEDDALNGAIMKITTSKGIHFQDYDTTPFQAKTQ
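20 nM HPGD preincubated 15 min at room temperature with compound in 50 mM Tris-HCl pH 8, 0.01% Tween 20. Started with 1 mM NAD+ and 30 uM prostaglandin E2; NADH fluorescence (360/450 nm) read 5 times over 30-s intervals, last minus first.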
PNC assembly inh: inhibitors of perinucleolar compartment assembly; PC3M PTB-GFP, PNC prevalence imaging, 16 h; active compounds read low; activity change (PNC), negative = inhibition, % at 10 µM; 140,000 compounds, 3.1% hits;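 active = readout at or below -70, meaning at least 70% loss of cells showing the perinucleolar compartment, a nuclear body marking cancer cells; inconclusive = readout between -30 and a set limit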
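Read-out is percentage of cells bearing a perinucleolar compartment, from automated 20x imaging of fixed, Hoechst-stained PC3M PTB-GFP cells. Cells were seeded 4 h, then exposed 16 h to compound (23 nl of library stock) in duplicate plates.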
Large screens that a line does not name were inactive. In the library only some 11% were active in any assay of this set; here they are far more common. Unless noted, calls follow the shape of the dose curve; as a rule, active = well fitted inhibition curve with a large enough effect (not every such curve was filed as active); inconclusive = small, poorly fitted or top-dose-only effect, or another doubt; inactive = no such curve, though single readings can be large or run the other way.

Cn1c(SCC(=O)N/N=C/c2ccc([N+](=O)[O-])s2)nnc1-c1ccccc1	none
COc1cc([C@H]2Oc3cc([C@H]4Oc5cc(O)cc(O)c5C(=O)[C@@H]4O)ccc3O[C@@H]2CO)ccc1O	ALDH1A1 inh 14µM (no result: JMJD2E inh, PNC assembly inh)
CCN(CC)S(=O)(=O)c1cccc(-c2n[nH]c(=S)n2C(C)COC)c1 (configuration not stated)	none (no result: HPGD block, PNC assembly inh)
O=c1c(-c2cccc(F)c2)nc2cncnc2n1-c1ccccc1	none (no result: JMJD2E inh, PNC assembly inh)
C=CC1=C2C=C(C3CC3)N(CCCOC(C)C)C=C2C(=O)C(C)(OC(=O)c2ccco2)C1=O (configuration not stated)	none (no result: PNC assembly inh)
COc1cccc(/C=C2\CCc3ccccc3C2=O)c1	none (no result: HPGD block, PNC assembly inh)
O=C1N(Cc2cccnc2)C[C@@H]2C[C@@H](c3cccc(Oc4ccccc4)c3)N3CCC[C@@]123	none (no result: ALDH1A1 inh, HPGD block, PNC assembly inh)
O=C(NNC(=O)c1ccncc1)Nc1ccc([N+](=O)[O-])cc1	ALDH1A1 inh inconclusive (no result: HPGD block, PNC assembly inh)
N#CC1=C(N)OC2=C(CN(Cc3ccccc3)C/C2=C\c2cccnc2)C1c1cccnc1 (configuration not stated)	JMJD2E inh inconclusive, ALDH1A1 inh 1.3µM
CCCCn1c(NCc2ccc(N(C)C)cc2)nc2ccccc21	ALDH1A1 inh 14.1µM (no result: HPGD block, PNC assembly inh)
Cc1cc([N+](=O)[O-])nn1CC(=O)N/N=C/c1ccccc1O	JMJD2E inh 7.9µM (no result: ALDH1A1 inh, HPGD block, PNC assembly inh)
COc1ccc2nc3ccccc3nc2c1NC(=O)c1ccc(Cl)cc1Cl	none
CCOC(=O)c1ccc(N2C(=O)c3n[nH]c(C)c3C2c2ccc(OC)cc2OC)cc1 (configuration not stated)	JMJD2E inh inconclusive, PNC assembly inh -119
O=C(CCCc1nc(-c2ccccc2)no1)Nc1cccnc1	none
COc1cc(C2c3sc(=O)[nH]c3SC3C4CCC(C4)C23)ccc1O (configuration not stated)	ALDH1A1 inh inconclusive
CCC(=O)NC1Cc2ccccc2C(c2ccccc2)C1 (configuration not stated)	none (no result: JMJD2E inh, HPGD block, PNC assembly inh)
COc1ccc(-c2cc(C(=O)N/N=C/c3ccc(O)cc3)[nH]n2)cc1	ALDH1A1 inh 13µM, HPGD block inconclusive (no result: JMJD2E inh, PNC assembly inh)
O=c1c(CCc2ccccc2)nc2cnc(N3CCOCC3)nc2n1Cc1ccc(F)cc1	ALDH1A1 inh inconclusive (no result: JMJD2E inh, PNC assembly inh)
Cc1nc(Nc2ccccc2)sc1C	ALDH1A1 inh 16µM (no result: HPGD block, PNC assembly inh)
COc1ccccc1NS(=O)(=O)c1cc(NC(=O)c2ccc(Cl)nc2)ccc1Cl	JMJD2E inh inconclusive, ALDH1A1 inh 25µM
Cn1ncc([N+](=O)[O-])c1C(=O)Nc1ccc(-c2nc3ccccc3o2)cc1	none (no result: HPGD block, PNC assembly inh)
O=[N+]([O-])c1nn(-c2ccc3c(c2)OCCO3)n(O)c1=Nc1ccc(Cl)cc1	ALDH1A1 inh inconclusive
CCCCOC1CC(c2ccc(OCc3ccc(OC)cc3)c(OC)c2)N(C)O1 (configuration not stated)	none (no result: HPGD block, PNC assembly inh)
COC(=O)c1c(-c2ccc(C)cc2)csc1NC(=S)NC(=O)c1cc(OC)cc(OC)c1	ALDH1A1 inh 20µM
CCN(CC(=O)NCc1cccs1)S(=O)(=O)c1ccc([N+](=O)[O-])cc1	none (no result: HPGD block, PNC assembly inh)
Cc1cc(C)cc(NC(=O)Cn2cc3c(n2)CCCCC3)c1	HPGD block 20µM
CCOC(=O)CN1C(=O)C(O)(C2CCc3ccccc3C2=O)c2ccccc21 (configuration not stated)	ALDH1A1 inh 3.2µM
O=[N+]([O-])c1cccc(N/N=C/c2cc([N+](=O)[O-])ccc2O)c1	none (no result: HPGD block, PNC assembly inh)
O=c1[nH]c(CSc2nnc(COc3ccccc3)n2-c2ccccc2)nc2ccccc12	ALDH1A1 inh 17.8µM, PNC assembly inh inconclusive
COC(=O)c1cc(NC(=O)CSc2nc(C)cc(=O)[nH]2)cc(C(=O)OC)c1	HPGD block 14µM
Cc1cc2ccccc2nc1SCC(=O)Nc1nc(-c2ccccc2)cs1	ALDH1A1 inh 7.9µM, PNC assembly inh inconclusive
CCc1ccc2[nH]c(=O)c(C(c3nnnn3CCOC)N3CCN(c4ccccc4)CC3)cc2c1 (configuration not stated)	JMJD2E inh inconclusive, ALDH1A1 inh 11µM
COc1ccccc1/C=C/C=N/n1c(-c2ccc(F)cc2)n[nH]c1=S	ALDH1A1 inh inconclusive (no result: HPGD block, PNC assembly inh)
COc1ccc(-c2noc(CCC(=O)NC3CCCCC3)n2)cc1OC	HPGD block 35µM
CC1CC(CCC(=O)NC(=S)Nc2ccc(S(N)(=O)=O)cc2)C(=O)O1 (configuration not stated)	none (no result: HPGD block, PNC assembly inh)
COc1ccc(C(CNC(=O)c2cc(SC)ccc2Cl)N(C)C)cc1 (configuration not stated)	none (no result: HPGD block, PNC assembly inh)
COC(=O)c1cc(OC)c(OC)cc1NC(=O)CSc1nnnn1Cc1ccccc1	JMJD2E inh inconclusive, ALDH1A1 inh 12.6µM, HPGD block inconclusive
CC[C@H](C)N(C)C(=O)c1cc2ccccc2c(-c2ccccc2Cl)n1	none (no result: PNC assembly inh)
O=C1NC(=S)SC1=C1CCCC1	ALDH1A1 inh inconclusive, HPGD block 35µM
CN(C)c1ccc(/C=N\NC(=O)c2cnc3ccccc3c2)cc1	none (no result: JMJD2E inh, PNC assembly inh)
O=C(NCc1n[nH]c(=S)n1-c1ccccc1)c1ccc(S(=O)(=O)N2CCOCC2)cc1	ALDH1A1 inh 18µM, PNC assembly inh inconclusive
COc1ccc2c(c1)C(c1ccc3c(c1)OCO3)CC(=O)O2 (configuration not stated)	none (no result: JMJD2E inh, PNC assembly inh)
CS(=O)(=O)c1ncc(Cl)c(C(=O)Nc2ccc(N3CCOCC3)cc2)n1	ALDH1A1 inh 10µM
O=C1OC2(CCCCC2)OC(=O)C1=CNc1nccs1	ALDH1A1 inh inconclusive
CN(/N=C/c1cc(Cl)cc(Cl)c1O)c1c(Cl)cccc1[N+](=O)[O-]	none (no result: HPGD block, PNC assembly inh)
CCOC(=O)N1CCN(Cc2ccc(O)c3ncccc23)CC1	JMJD2E inh 13µM, ALDH1A1 inh 25µM (no result: HPGD block, PNC assembly inh)
CCNS(=O)(=O)c1ccc(NC(=S)NCc2ccco2)cc1	JMJD2E inh inconclusive, ALDH1A1 inh 22µM
O=C(c1ccccc1-c1nc(-c2ccc(F)cc2)no1)N1CCCC1	ALDH1A1 inh inconclusive, PNC assembly inh -100
COc1cccc(C(=O)NC(=S)Nc2ccc3c4c(cccc24)CC3)c1	ALDH1A1 inh 14µM
COC(=O)[C@@]1(Cc2ccccc2)[C@H]2c3cc(C(=O)N4CCCC4)n(Cc4ccccc4)c3C[C@H]2CN1C(=O)c1ccccc1	none (no result: PNC assembly inh)
Cc1cnc(NC(=O)Cc2c[nH]c3ccccc23)s1	ALDH1A1 inh 25µM (no result: HPGD block)
Cc1ccc(N=Cc2cccc(O)c2O)c(C)c1	JMJD2E inh 14µM, ALDH1A1 inh inconclusive, HPGD block 3.2µM, PNC assembly inh inconclusive
O=C1c2c(O)cc(O)cc2O[C@@]12c1c(cc(O)c3c1O[C@H](c1ccc(O)cc1)[C@@H](O)C3)O[C@@H]2c1ccc(O)cc1	HPGD block inconclusive, PNC assembly inh inconclusive
CC1CCN(C(C)C(=O)Nc2ccccc2-c2ccccc2)CC1 (configuration not stated)	none
Cc1cccc2cc(CN(Cc3cccs3)Cc3nnnn3Cc3ccccc3)c(=O)[nH]c12	ALDH1A1 inh 2.8µM
COc1ccc(NS(=O)(=O)c2ccc3c(c2)n(C)c(=O)n3C)cc1	HPGD block 16µM
N[C@H](C(=O)O)c1cccc(O)c1	JMJD2E inh 22µM (no result: PNC assembly inh)
COc1ccc(NC(=O)CSc2nnc(-c3ccccc3Cl)n2Cc2ccco2)c(OC)c1	ALDH1A1 inh 14µM (no result: HPGD block)
Cc1ccc(P(=Nc2ccccc2)(N2CCOCC2)N2CCOCC2)o1	PNC assembly inh -91.7
CCc1nc(N[C@H](C(=O)O)C(C)CC)c2oc3ccccc3c2n1 (some centres not stated)	ALDH1A1 inh 0.5µM
Cn1ccnc1SCC(=O)Nc1ccc(F)c([N+](=O)[O-])c1	none (no result: HPGD block, PNC assembly inh)

High-throughput results: PubChem, National Center for Advancing Translational Sciences (NCATS)
